Measured values reported in PubChem BioAssay (NCATS).
“And” between values parts separate entries of the source, which are not always exact repeats. Identical values can stand only once. Results filed as inconclusive are left out. The source made the active and inactive calls. Calls follow the shape of the dose curve; as a rule, active = well fitted curve in the direction sought with a large enough effect; inconclusive = small, poorly fitted or top-dose-only effect, or another doubt; inactive = no such curve, though single readings can be large or run the other way.

Assay: qHTS Assay for Identifying Gametocytocidal Compounds (AID 743244);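 as to max response: actives lower the fluorescent signal which means gametocytes are killed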
Conditions: P. falciparum 3D7 stage III-V gametocytes, alamarBlue, 72 h; max response: hits give low values
In short: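 In this qHTS viability screen, late-stage 3D7 gametocytes are incubated with compound for 72 h, then with alamarBlue for 24 h; reduced resorufin fluorescence marks killing.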
% is scaled to controls: 0 for no effect and ±100 for the full control effect; potency is read from the fitted curve at half-maximal effect.

Row | Compound | Potency | max response
1 | Cc1cc2nc3ccc(=[N+](C)C)cc-3sc2cc1N | 6.31 µM (active) | –
2 | CCOC(=O)[C@H](CCc1ccccc1)N[C@@H](C)C(=O)N(CC(=O)O)C1Cc2ccccc2C1 | – | -4.1% (inactive)
3 | CN1C(CSCC(F)(F)F)Nc2cc(Cl)c(S(N)(=O)=O)cc2S1(=O)=O (centres undefined) | – | 2.14% (inactive)
4 | CCCc1c2oc(C(=O)O)cc(=O)c2cc2c(=O)cc(C(=O)O)n(CC)c12 | – | -6.99% (inactive)
5 | OCCc1ccccc1 | – | 0.746% (inactive)
6 | C[C@H]1C[C@@H]2[C@H]([C@@H](O)C[C@@]3(C)[C@H]2CC[C@]3(O)C(=O)CO)[C@@]2(C)C=CC(=O)C=C12 | – | -12.4% (inactive)
7 | CN(CC1(C)CCCO1)S(=O)(=O)c1ccc(Cl)c(S(N)(=O)=O)c1 (centres undefined) | – | -10.7% (inactive)
8 | CO/N=C(/C(=O)N[C@@H]1C(=O)N2C(C(=O)[O-])=C(C[n+]3ccn4ncccc43)CS[C@H]12)c1nsc(N)n1 | – | -9.85% (inactive) and -19.4% (inactive)
9 | CCC[C@H](N[C@@H](C)C(=O)N1[C@H](C(=O)O)C[C@@H]2CCCC[C@@H]21)C(=O)OCC | – | -14.5% (inactive)
10 | C[C@H](CN1CCCC1)C(=O)c1ccc(C(F)(F)F)cc1 | – | 15.3% (inactive)
11 | O=C1CC[C@H](C(=O)N2CCCCC2)N1 | – | -15.9% (inactive)
12 | CC(=O)OCC(=O)Nc1cc(C#N)cc(NC(=O)COC(C)=O)c1Cl | – | -6.24% (inactive)
13 | Cc1nc([N+](=O)[O-])cn1-c1ccc([N+](=O)[O-])cc1 | – | 9.29% (inactive)
14 | Cc1cc(OCCOCC[N+](C)(C)Cc2ccccc2)ccc1C(C)(C)CC(C)(C)C | 7.08 µM (active) | –
15 | C[C@@]12CCC[C@H]1[C@@H]1CC[C@H]3C[C@@H](O)CC[C@]3(C)[C@H]1CC2 | – | 4.41% (inactive)
16 | Nc1c(NC/C=C\COc2cc(CN3CCCCC3)ccn2)c(=O)c1=O | – | -0.695% (inactive)
17 | NC(=O)COCCN1CCN(C(c2ccccc2)c2ccc(Cl)cc2)CC1 (centres undefined) | – | -3.31% (inactive)
18 | CC(CCc1ccc2c(c1)OCO2)NN (centres undefined) | – | 15.4% (inactive)
19 | CC1(C)O[C@@H]2C[C@H]3[C@@H]4C[C@H](F)C5=CC(=O)C=C[C@]5(C)[C@@]4(F)[C@@H](O)C[C@]3(C)[C@]2(C(=O)CO)O1 | – | -5.96% (inactive)
20 | CO[C@]1(NC(=O)CSC(F)F)C(=O)N2C(C(=O)O)=C(CSc3nnnn3CCO)CO[C@H]21 | – | 19.9% (inactive)

Row | Compound | Potency | max response
21 | O=C(O)/C=C(\CC(=O)O)C(=O)O | – | 8.32% (inactive)
22 | CCCC(=O)O[C@]1(C(=O)COC(=O)CC)CC[C@H]2[C@@H]3CCC4=CC(=O)CC[C@]4(C)[C@H]3[C@@H](O)C[C@@]21C | – | 31.6% (inactive)
23 | COc1cc(C(=O)OC(COCCC(C)C)CN2CCOCC2)cc(OC)c1OC (centres undefined) | – | 4.25% (inactive)
24 | COc1c(N2C[C@@H]3CCCN[C@@H]3C2)c(F)cc2c(=O)c(C(=O)O)cn(C3CC3)c12 | – | 11.5% (inactive) and 6.91% (inactive)
25 | CN(C)C(=O)CNC(=O)Cc1ccccc1 | – | 15% (inactive)
26 | O=S(=O)(O)c1ccc2nc(-c3ccccc3)[nH]c2c1 | – | 9.66% (inactive)
27 | Cc1cccc(C)c1NC(=O)c1cc(S(N)(=O)=O)c(Cl)cc1O | – | 11.8% (inactive)
28 | O=C(O)CCCC[C@@H]1SC[C@@H]2NC(=O)N[C@@H]21 | – | -7.74% (inactive)
29 | Cc1cc(O)c2c(O)c3c(O)cccc3cc2c1 | – | 12.2% (inactive)
30 | O=C(O)[C@@H](O)[C@H](O)[C@H](O)[C@@H](O)C(=O)O | – | 9.57% (inactive)
31 | CCCCCC[C@@H](CCC)C(=O)O | – | 16.9% (inactive)
32 | CC1(C)O[C@@H]2C[C@H]3[C@@H]4CCC5=CC(=O)C=C[C@]5(C)[C@@]4(F)[C@@H](O)C[C@]3(C)[C@]2(C(=O)CO)O1 | – | -0.0995% (inactive)
33 | Nc1ncnc2nc[nH]c12 | – | 3.66% (inactive)
34 | C[C@]12CCC(=O)C=C1CC[C@@H]1[C@@H]2[C@@H](O)C[C@@]2(C)[C@H]1CC[C@]2(O)C(=O)COC(=O)CCC(=O)O | – | -22.1% (inactive)
35 | Nc1ccc2cc3ccc(N)cc3nc2c1 | 12.6 µM (active) | –
36 | CO/N=C(/C(=O)N[C@@H]1C(=O)N2C(C(=O)O)=C(Cn3nnc(C)n3)CS[C@H]12)c1csc(N)n1 | – | -11.7% (inactive)
37 | O=[N+]([O-])c1ccc(O)c2ncccc12 | 8.91 µM (active) | –
38 | CC(C)OC(=O)c1cc2c(OCC(O)CNC(C)(C)C)cccc2[nH]1 (centres undefined) | – | 0.786% (inactive)
39 | CCO[C@H](Cc1ccc(OCCc2ccc(OS(C)(=O)=O)cc2)cc1)C(=O)O | – | 6.84% (inactive)
